Some test systems named below: DU-145 prostate; K-562 leukemia; MALME-3M melanoma; MDA-MB-231 breast; RXF 393 renal; SF-268 CNS; SF-295 CNS; SF-539 CNS; UACC-257 melanoma; M14 melanoma; HCT-15 colon; HT29 colon; SNB-75 CNS; SNB-19 CNS; U251 CNS; PC-3 prostate; SK-MEL-5 melanoma; UACC-62 melanoma; SK-MEL-28 melanoma; LOX IMVI melanoma.
Experiment in all cases: NCI-60 one-dose screen, 48 h (100 = growth as untreated, 0 = no growth, -100 = all killed)
Holding throughout (conditions): 10 µM unless noted

Compounds without any hit were thinned out: in the full panel of roughly 83,000, 20% have a hit.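 How to read the values: 0–100, growth inhibition (40 = 60% inhibited); 0, no net growth; -100 to 0, cell death (-40 = 40% of starting cells died; -100 = all dead).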 A number with no mark means an inactive call. Calls of active or inactive are those of the source. Rule for the calls: active = growth percent below 10; inactive = the rest.

Turning to `COc1cccc(/C=C/C(=O)c2cc3c(N)c(C(=O)Nc4cccc5ccccc45)sc3nc2C)c1`, the growth in the experiment with DU-145 prostate was 7.62% (active); in the experiment with K-562 leukemia, 10.4%; in the experiment on MALME-3M melanoma, 33.5%; in the experiment with MDA-MB-231 breast, -3.88% (active); in the experiment on RXF 393 renal, -31.6% (active); with SF-268 CNS, 15.3%. The growth is 15.5% in the experiment on SF-295 CNS; -67.3% (active) in the experiment on SF-539 CNS; 61.7% in the experiment with UACC-257 melanoma; 2.46% (active) in the experiment on M14 melanoma; -23.1% (active) in the experiment on HCT-15 colon; -11.2% (active) in the experiment on HT29 colon. Also, the growth with SNB-75 CNS is -16.4% (active); in the experiment on SNB-19 CNS, -18.8% (active); in the experiment on U251 CNS, -11.4% (active); in the experiment with PC-3 prostate it was 27.7%; with SK-MEL-5 melanoma, -19.7% (active); with UACC-62 melanoma, -18.3% (active). The growth with SK-MEL-28 melanoma was 39.2%.
For the molecule `O=C(Cc1ccccc1)Nc1cccc(N=Cc2ccccc2O)c1`, the growth with DU-145 prostate was 93.1%; with K-562 leukemia, 98.7%; in the experiment on MALME-3M melanoma, 106%; in the experiment with MDA-MB-231 breast it was 114%; in the experiment with RXF 393 renal, 111%; with SF-268 CNS, 84%. Also, the growth in the experiment on SF-295 CNS was 100%; in the experiment with SF-539 CNS, 101%; in the experiment on UACC-257 melanoma, 105%; with M14 melanoma, 107%; with HCT-15 colon, 102%; in the experiment on HT29 colon, 113%. For the same molecule, the growth was 73.8% in the experiment on SNB-75 CNS; 99.2% in the experiment with SNB-19 CNS; 94.3% in the experiment on U251 CNS; 93.4% in the experiment with PC-3 prostate; 106% in the experiment on SK-MEL-5 melanoma; 101% in the experiment with UACC-62 melanoma. Further, the growth in the experiment with SK-MEL-28 melanoma was 111%.
On to `CN1C(=O)/C(=C2\SC(=Nc3ccccc3)N(Nc3ccccc3)C2=O)c2ccccc21`, for which the growth is 109% in the experiment on DU-145 prostate; 99.5% with K-562 leukemia; 110% in the experiment on MALME-3M melanoma; 91.4% with MDA-MB-231 breast; 109% with RXF 393 renal; 95.4% in the experiment with SF-268 CNS. Moreover, the growth was 105% with SF-295 CNS; 94.9% in the experiment on SF-539 CNS; 106% with UACC-257 melanoma; 101% in the experiment with M14 melanoma; 105% with HCT-15 colon; 119% in the experiment on HT29 colon. In addition, the growth in the experiment on SNB-75 CNS was 78.9%; with SNB-19 CNS, 95.9%; in the experiment with U251 CNS, 100%; in the experiment with PC-3 prostate it was 86.6%; with SK-MEL-5 melanoma it was 99.3%; with UACC-62 melanoma, 81.3%. Besides, the growth with SK-MEL-28 melanoma is 105%.
For the molecule `O=C(Oc1ccc(CCl)cc1)c1ccccc1`, the growth in the experiment with DU-145 prostate was -92.9% (active); with K-562 leukemia, -37.5% (active); with MALME-3M melanoma, -69.3% (active); in the experiment on MDA-MB-231 breast, -82% (active); in the experiment with RXF 393 renal, -90.5% (active); with SF-268 CNS, -79.3% (active). The growth in the experiment on SF-295 CNS was -92.5% (active); with SF-539 CNS, -87.6% (active); in the experiment on UACC-257 melanoma it was -67.4% (active); with M14 melanoma, -82.7% (active); in the experiment on HCT-15 colon, -87.4% (active); with HT29 colon it was -58.4% (active). The growth was -98.6% (active) in the experiment with SNB-75 CNS; -86.4% (active) in the experiment with SNB-19 CNS; -86.3% (active) in the experiment on U251 CNS; -91.3% (active) with PC-3 prostate; -99% (active) in the experiment on SK-MEL-5 melanoma; -85.1% (active) with LOX IMVI melanoma. Besides, the growth in the experiment on SK-MEL-28 melanoma is -75.6% (active).
As for `C/C(=N\O)c1ccc(NC(=O)CSc2nnc(-c3cc(-c4ccc(S(C)(=O)=O)cc4)nc4ccccc34)n2-c2ccccc2)cc1`, the growth was 92.6% with DU-145 prostate; 73.4% in the experiment with K-562 leukemia; 94.4% in the experiment with MALME-3M melanoma; 76.9% in the experiment on MDA-MB-231 breast; 98.7% with RXF 393 renal; 77.4% in the experiment on SF-268 CNS. Besides, the growth is 99.4% with SF-295 CNS; 83.4% in the experiment with SF-539 CNS; 99.1% in the experiment on UACC-257 melanoma; 93% with M14 melanoma; 84.7% in the experiment on HCT-15 colon; 102% in the experiment on HT29 colon. Moreover, the growth with SNB-75 CNS was 57%; with SNB-19 CNS, 87.6%; in the experiment with U251 CNS, 93.5%; in the experiment with PC-3 prostate, 68.5%; in the experiment on SK-MEL-5 melanoma, 74.8%; in the experiment on UACC-62 melanoma, 80.6%. Further, in the experiment with SK-MEL-28 melanoma, the growth is 102%.
`COc1ccc2c(c1)c(-c1nc(-c3c[nH]c4ncccc34)cs1)cn2CCO`: the growth in the experiment with DU-145 prostate was 56.5%; with K-562 leukemia, 43.5%; in the experiment with MALME-3M melanoma it was 75.9%; in the experiment on MDA-MB-231 breast, 51.5%; in the experiment with RXF 393 renal, 30.1%; with SF-268 CNS, 66.6%. The growth in the experiment with SF-295 CNS is 57.9%; in the experiment on SF-539 CNS, 50%; in the experiment on UACC-257 melanoma, 91%; with M14 melanoma, 59.3%; with HCT-15 colon it was 32%; with HT29 colon, 54.5%. Besides, the growth is 31.7% with SNB-75 CNS; 82.4% with SNB-19 CNS; 53.2% in the experiment with U251 CNS; 49% in the experiment with PC-3 prostate; 58.4% with SK-MEL-5 melanoma; 42.8% in the experiment with LOX IMVI melanoma. Further, in the experiment with SK-MEL-28 melanoma, the growth was 78.5%.
Turning to `Clc1ccccc1-c1cnn2cc(-c3ccccc3)cnc12`, the growth is 87.6% in the experiment on DU-145 prostate; 67.3% in the experiment with K-562 leukemia; 89.9% with MALME-3M melanoma; 72.4% in the experiment with MDA-MB-231 breast; 87.6% with RXF 393 renal; 85.6% in the experiment on SF-268 CNS. Further, the growth in the experiment on SF-295 CNS is 82.9%; in the experiment on SF-539 CNS, 81.3%; in the experiment on UACC-257 melanoma, 86.3%; in the experiment with M14 melanoma, 91.5%; in the experiment on HCT-15 colon, 70.1%; with HT29 colon, 73.4%. Also, the growth in the experiment on SNB-75 CNS is 74.2%; with SNB-19 CNS, 71%; in the experiment with U251 CNS, 82.9%; with PC-3 prostate it was 86.4%; in the experiment on SK-MEL-5 melanoma it was 93.2%; with UACC-62 melanoma, 65.9%. The growth with SK-MEL-28 melanoma was 88.3%.
On to `CCOC(=O)c1[nH]c2c(c1C)-c1[nH]c(=O)c(S(=O)(=O)c3ccccc3)cc1SC2`, for which the growth was 15.4% [100 µM] in the experiment on DU-145 prostate; 49.8% [100 µM] in the experiment on K-562 leukemia; 4.32% [100 µM] (active) in the experiment on MALME-3M melanoma; 25.6% [100 µM] in the experiment on MDA-MB-231 breast; -5.27% [100 µM] (active) in the experiment with RXF 393 renal; 21.8% [100 µM] with SF-268 CNS. Also, the growth with SF-295 CNS was 8.44% [100 µM] (active); in the experiment on SF-539 CNS it was 30% [100 µM]; in the experiment on UACC-257 melanoma, 66.8% [100 µM]; in the experiment with M14 melanoma, 51.8% [100 µM]; in the experiment on HCT-15 colon, 72.8% [100 µM]; in the experiment on HT29 colon, 13.4% [100 µM]. Also, the growth in the experiment on SNB-75 CNS is 17% [100 µM]; in the experiment with SNB-19 CNS, 94.7% [100 µM]; with U251 CNS, 31.9% [100 µM]; in the experiment on PC-3 prostate, -29.5% [100 µM] (active); with SK-MEL-5 melanoma, 35.9% [100 µM]; in the experiment on UACC-62 melanoma it was 21.2% [100 µM]. Also, the growth in the experiment on SK-MEL-28 melanoma is 20.7% [100 µM].

These data come from PubChem BioAssay (NCI).
